In PubChem BioAssay (NCI):
Values joined by “and” are separate entries in the source; they are usually repeats but may differ in a detail not shown here. Equal values may be shown once. This is part of a sample that, as a whole, favours compounds with a hit. Of some 83,000 tested, about 20% had one in any assay.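 Note: values are percent growth. 100 is the growth of untreated cells, values between 100 and 0 indicate rising inhibition; between -100 and 0 indicates cell death.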 Unmarked numbers belong to inactive results. Active and inactive are the calls of the source. Where a SMILES comes first, the peptide text is derived from it. The star is where a group is joined. Trt = c1ccc(C(c2ccccc2)(c2ccccc2)*)cc1; Cbz = O=C(OCc1ccccc1)*

test system: EKVX NSCLC; test: NCI-60 one-dose screen, 48 h (100 = growth as untreated, 0 = no growth, -100 = all killed); settings: 10 µM
Description: Growth inhibition of the EKVX human Non-Small Cell Lung tumor cell line is measured as a screen for anti-cancer activity. Cells are grown in 96 well plates and exposed to the test compound for 48 hours. Compounds are tested at a single concentration, which is 10^-5 M for most compounds. The reported endpoint is percent growth (GI% or GIPRCNT), where numbers from 0 - 100% represent growth inhibition, and numbers from -100% - 0 represent cell death. For example, a value of 40 represents 60% growth inhibition. A value of 0 means no net growth occurred over the course of the experiment. A value of -40 indicates 40% of cells at the beginning of the experiment died by the end of the experiment. A value of -100 means all cells are dead at the end of the experiment.
NCI-60 Human Tumor Cell Lines Screen was performed using the standard one-dose NCI protocol, which is described in more detail at https://dtp.cancer.gov/discovery_development/nci-60/default.htm.
Compounds with GIPRCNT values below 10 were considered active. Activity score was based on GIPRCNT using the following formula: […]
Score is 0 for GIPRCNT values of 100 or above, 50 for GIPRCNT values of 0, and 100 for GIPRCNT values of -100.

| SMILES | growth |
| --- | --- |
| O=C(O)c1c(Cl)c(Cl)c(Cl)c(Cl)c1-c1c2cc(I)c(=O)c(I)c-2oc2c(I)c(O)c(I)cc12 | 98.6% and 98.8% and 91.3% |

same assay, conditions: 10 µM unless noted

| SMILES | growth |
| --- | --- |
| Cc1ccc(NS(=O)(=O)c2ccc(C)cc2)cc1 | 96.3% |
| COC(=O)C(CSC(c1ccccc1)(c1ccccc1)c1ccccc1)NC(=O)C(CC(N)=O)NC(=O)OCc1ccccc1 (stereo not drawn) (Cbz-Asn-Cys(Trt)-OMe; configuration not given here) | 36.6% |
| CC(=O)ON=C1C=CC(=C(C#N)c2ccccc2)C=C1 | 82.7% |
| c1ccc2c(c1)Nc1cc3ccccc3cc1N2 | 56.4% |
| CCOc1ccc(-c2nc3ccc(-c4nc5ccc(N6CCN(C)CC6)cc5[nH]4)cc3[nH]2)cc1 | -75.5% (active) |
| COc1ccc2nc3cc(Cl)ccc3c(NCCNc3c4ccc(Cl)cc4nc4ccc(OC)cc34)c2c1 | -83.5% (active) |
| CC(=Nc1ccc(N(C)C)cc1)c1ccccc1 | 58.6% |
| CC(=O)C(=Cc1ccc(C=C(C(C)=O)C(C)=O)cc1)C(C)=O | 94.2% |
| S=C(NCCNC(=S)[S][Sn]([c]1ccccc1)([c]1ccccc1)[c]1ccccc1)[S][Sn]([c]1ccccc1)([c]1ccccc1)[c]1ccccc1 | -91.4% (active) |
| O=Nc1ccccc1N=O | 88.7% |
| N[C@H](C(=O)O)[C@@H]1CC(Cl)=NO1 | 23.6% [20 µM] |
| COc1cc(/C=C/C(C)=O)ccc1O | 91.8% and 112% |
| O=C(Nc1ccc(F)cc1)ON=C1CCCCC1 | 111% [100 µM] |
| CCCCCCCCCCCCCCNCc1ccccc1 | 93.4% |
| Nc1nc(N)c2nc(CNc3ccc(C(=O)NC(CCC(=O)O)C(=O)O)cc3)cnc2n1 (stereo not given) | 72.9% and 44.4% |
| O=C1N[C@H]2[C@H](CS[C@H]2CCCCC(=O)N(CCP(c2ccccc2)c2ccccc2)CCP(c2ccccc2)c2ccccc2)N1 | 75.3% |
| CCC1OC(OC)C=CC1=O (stereo not given) | 89% |
| CCN(CC)CC(C)(C)C(=O)/C=C/c1ccc(Cl)c(Cl)c1 | 28.2% |
| O=C(Nc1c(Cl)cccc1Cl)Oc1cccc2cccnc12 | -9.97% [100 µM] (active) |

| SMILES | growth |
| --- | --- |
| C[n+]1c(/C=C/c2ccc([N+](=O)[O-])cc2)ccc2ccccc21 | 62.8% |
| O=C1C2=C(Nc3cc([N+](=O)[O-])ccc3N2)OC1c1c2ccccc2cc2ccccc12 (stereo not given) | 43.6% |
| CC1OC2CC(=O)OC2C2=C1C(=O)c1c(O)cccc1C2=O (stereo not given) | -53.3% (active) |
| C=C(Cl)C(=NC(C)(C)C)Nc1ccccc1C | 90.4% |
| O=C1C=CC(=O)N1C1c2ccccc2-c2ccccc21 | 105% |
| CN(C)c1ccc(C(=C2C=CC(=[N+](C)C)C=C2)c2ccc(N(C)C)cc2)cc1 (tested in a mixture with another compound) | -35.6% (active) |
| CCCCCCCCCCCCCCCCN(CC)CC | -88.5% (active) |
| O=C(/C=C/C=C/c1ccccc1)c1ccco1 | 112% |
| CN=C(N)N/N=C(\C)c1ccc2c(c1)Cc1cc(/C(C)=N/NC(N)=NC)ccc1-2 | 6.23% (active) |
| COc1cc(NS(C)(=O)=O)ccc1Nc1c2ccccc2nc2ccccc12 | 58.8% [2.5 µM] |
| CNC(=O)N/N=C/c1ccc([N+](=O)[O-])o1 | 107% |
| NC(=O)/C=C/C(=O)c1c(Cl)cccc1Cl | -36.4% (active) |
| CCC(CCCN(CC)CCc1ccccc1)OC(=O)c1cc(OC)c(OC)c(OC)c1 (stereo not given) | 83.8% |
| Cn1c2c(c3ccccc31)CCN1C[C@@H]3CCCC[C@H]3C[C@@H]21 | 26.3% |
| O=C(/C=C/c1cccc(Cl)c1)c1ccccc1 | 93.5% |
| N#CSCc1ccc(Cl)c(CSC#N)c1 | 75.1% |
| CCOC(=O)/C=C/c1ccc([N+](=O)[O-])o1 | 107% |
| CC1OC(OC2C(OC3CCC4(C)C(CCC5(C)C4CC=C4C6CC(C)(C)CCC6(CO)C(O)CC45C)C3(C)C)OC(C(=O)O)C(OC3OC(COC4OC(CO)C(O)C(O)C4O)C(O)C(O)C3O)C2O)C(O)C(O)C1O (stereo not given) | -74.8% (active) |
| CC(C)c1ccc2nc3ccc(C(=O)NCCN4CCN(c5ccccc5)CC4)cn3c(=O)c2c1 | 74.5% |

same assay, conditions: 100 µM

| SMILES | growth |
| --- | --- |
| O=C(O)c1c(Cl)c(Cl)c(Cl)c(Cl)c1-c1c2cc(I)c(=O)c(I)c-2oc2c(I)c(O)c(I)cc12 | -19.9% (active) |
